The values below come from the supplement of paper PMC10105736.

Holding throughout (test): MAPPIT interaction score (arbitrary units); higher = stronger binary interaction signal, active = hit call of the paper
One experiment has as its target DnaJ-1. The conditions noted are these: MAPPIT configuration: N-N; pair source set: Lit-BM-16.
The target of a further experiment is Eato. The note with it: MAPPIT configuration: N-N; pair source set: Lit-BS-16.
The next experiment has as its target eIF3m. The note with it: pair source set: Lit-BM-16.
Another experiment addresses pnr. The note with it: MAPPIT configuration: N-N; pair source set: DPIM.
In the next experiment the target is Fatp3. The note with it: MAPPIT configuration: N-N; pair source set: Curagen_low_conf.
In the next experiment the target is EndoB. The conditions noted are these: MAPPIT configuration: N-N; pair source set: screen_2.
In a further experiment the target is Drat. The conditions noted are these: MAPPIT configuration: N-N; pair source set: RRS.
The next experiment has as its target Doa. The note with it: MAPPIT configuration: N-N; pair source set: Finley_Y2H.
For another experiment, the target named is Doc1. The note with it: MAPPIT configuration: N-C; pair source set: screen_3.
A further experiment deals with Eglp4. The conditions noted are these: MAPPIT configuration: N-C; pair source set: screen_3.
The target of a further experiment is Faf2. The note with it: MAPPIT configuration: N-C; pair source set: screen_4.
Another experiment has as its target RIC-3. The conditions noted are these: MAPPIT configuration: N-C; pair source set: screen_4.

A number with no mark means an inactive call.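 Rule for the calls: active = MAPPIT score above the 99th percentile of random reference set scores in the same batch; inactive = at or below it.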
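Note: HEK293T cells with Epo stimulation, STAT-responsive firefly luciferase reporter, fold induction versus unstimulated cells divided by the larger fold induction of two negative controls lacking either bait or prey.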

B1: Mlf (protein)
chain: MSLFGALMGDFDDDLGLMNNHMNHTMNAMNMQMRSMNRLMNSFMPDPFMQVSPFDQGFQQNALMERPQMPAMPAMGLFGMPMMPNFNRLLNADIGGNSGASFCQSTVMTMSSGPDGRPQIYQASTSTKTGPGGVRETRRTVQDSRTGVKKMAIGHHIGERAHIIEKEQDMRSGQLEERQEFINLEEGEAEQFDREFTSRASRGAVQSRHHAGGMQAIMPARPAAHTSTLTIEPVEDDDDDDDDCVIQEQQPVRSSAGRHYSSAPTAPQNSGNIATAAAPTPTSSPTTYDTSNGNNNNYVSSRRSYLRNGHGHSLATPRRPLRTPPSSPLATVSTSPSIHPHPYAANPRRQQRAVKHFHTEDEAASSYKAVKRGKKK
For the molecule B1, the MAPPIT interaction score with DnaJ-1 is -0.321.

B2: eIF3f1 (protein)
chain: MSALNLTVRVHPVVLFQVVDAFERRNADSHRVIGTLLGSVDKGVVEVTNCFCVPHKEHDDQVEAELSYALDMYDLNRKVNSNESVVGWWATGNDVTNHSSVIHEYYARECNNPVHLTVDTSLQGGRMGLRAYVCIQLGVPGGKSGCMFTPIPVELTSYEPETFGLKLLQKTVGVSPAHRPKTVPPMLDLAQISEASTKLQSLLDLILKYVDDVIAHKVTPDNAVGRQLLDLIHSVPHMTHEQFTQMFNANVRNLLLVITLSQLIKTQLQLNEKLTFLPTA
On to B2, for which the MAPPIT interaction score with Eato was 0.224; with eIF3m (MAPPIT configuration: N-C), 3.45; in the experiment with eIF3m (MAPPIT configuration: N-N), 5.78 (active); with pnr it was -0.504.

B3: cnn (protein)
chain: MNSNRTSSSHNSRNLKILNASFDVPRPPGGGNSPLPSQGRSVRELEEQMSALRKENFNLKLRIYFLEEGQPGARADSSTESLSKQLIDAKIEIATLRKTVDVKMELLKDAARAISHHEELQRKADIDSQAIIDELQEQIHAYQMAESGGQPVENIAKTRKMLRLESEVQRLEEELVNIEARNVAARNELEFMLAERLESLTACEGKIQELAIKNSELVERLEKETASAESSNEAIDSLKVELEACRKENQDLVTSIRTLKHDMKRQVRSMKEAANTMDVQRQSILLLEATIKRKEKSCGSMQKNVLNYEALIAKLNAELETMRQQNVYFRELSENLQQKEVRQLDRGVAIVQPMRMTADAGRFVWQSGTIVAQEPLPLERQSAAATSNVSVSAVRLSSGPPPDQTYPVNGHDRAKYGLLQLFAAKLDWISAVPLALGHLALKIILLAMRLHSCLQNVHIPLRANRDLGAQLADKICELQEAQEKLKERERIHEQACRTIQKLMQKLSSQEKEIKKLNQENEQSANKENDCAKTVISPSSSGRSMSDNEASSQEMSTNLRVRYELKINEQEEKIKQLQTEVKKKTANLQNLVNKELWEKNREVERLTKLLANQQKTLPQISEESAGEADLQQSFTEAEYMRALERNKLLQRKVDVLFQRLADDQQNSAVIGQLRLELQQARTEVETADKWRLECVDVCSVLTNRLEELAGFLNSLLKHKDVLGVLAADRRNAMRKAVDRSLDLSKSLNMTLNITATSLADQSLAQLCNLSEILYTEGDASHKTFNSHEELHAATSMAPTVENLKAENKALKKELEKRRSSEGQRKERRSLPLPSQQFDNQSESEAWSEPDRKVSLARIGLDETSNSLAAPEQAISESESEGRTCATRQDRNRNSERIAQLEEQIAQKDERMLNVQCQMVELDNRYKQEQLRCLDITQQLEQLRAINEALTADLHAIGSHEEERMVELQRQLELKNQQIDQLKLAHSTLTADSQITEMELQALQQQMQEIEQLHADSVETLQSQLQKLKLDAVQQLEEHERLHREALERDWVALTTYQEQAQQLLELQRSLDYHQENEKELKQTLVENELATRALKKQLDESTLQASKAVMERTKAYNDKLQLEKRSEELRLQLEALKEEHQKLLQKRSNSSDVSQSGYTSEEVAVPMGPPSGQATTCKQAAAAVLGQRVNTSSPDLGIESDAGRISSVEVSNAQRAMLKTVEMKTEGSASPKAKSEESTSPDSKSNVATGAATVHDCAKVDLENAELRRKLIRTKRAFEDTYEKLRMANKAKAQVEKDIKNQILKTHNVLRNVRSNMENEL
Regarding B3, the MAPPIT interaction score with Fatp3 was -0.429.

B4: RpS20 (protein)
chain: MAAAPKDIEKPHVGDSASVHRIRITLTSRNVRSLENVCRDLINGAKNQNLRVKGPVRMPTKTLRITTRKTPCGEGSKTWDRFQMRIHKRIIDLHSPSEIVKKITSINIEPGVEVEVTIAN
Consider B4, for which the MAPPIT interaction score with EndoB was 3.62 (active).

B5: Obp84a (protein)
chain: MYSALVRACAVIAFLILSPNCARALQDHAKDNGDIFIINYDSFDGDVDDISTTTSAPREADYVDFDEVNRNCNASFITSMTNVLQFNNTGDLPDDKDKVTSMCYFHCFFEKSGLMTDYKLNTDLVRKYVWPATGDSVEACEAEGKDETNACMRGYAIVKCVFTRALTDARNKPTV
Take B5: the MAPPIT interaction score with Drat was 0.229.

B6: lok (protein)
chain: MARDTQGTQGTQSQASNIWTQVESQPMEKIVWGRLYGKNIKIKSLGTSSKYRIIYTHSSFSVDLNNDEFTAGRGEANDLILTLNDLPEKILTRISKVHFIIKRANCELTNPVYIQDLSRNGTFVNNEKIGTNRMRILKNDDVISLSHPTYKAFVFKDLSPNESIGLPEEINKTYYVNRKLGSGAYGLVRLVYDTRTCQQFAMKIVKKNMLSGARPSTNFSDPDRVLNEAKIMKNLSHPCVVRMHDIVDKPDSVYMVLEFMRGGDLLNRIISNKLLSEDISKLYFYQMCHAVKYLHDRGITHRDLKPDNVLLETNDEETLLKVSDFGLSKFVQKDSVMRTLCGTPLYVAPEVLITGGREAYTKKVDIWSLGVVLFTCLSGTLPFSDEYGTPAAQQIKKGRFAYGHPSWKSVSQRAKLLINQMLIVDPERRPSIDDVLQSSWLRDAPMLQKAKRLMKLDGMEIEEENFLEPPTKRSRR
As for B6, the MAPPIT interaction score in the experiment with Doa is 0.00241.

B7: MED19 (protein)
chain: MMSNYGNMMDSPKSSPHGGGRSPVVARQDSSGTLKTTISLGKTPTIIHTGPFYSMKEPPAKAELTGDKDLMTEYGLHHTLTKFKEKKFKESLASFLQNIPGINDLITHPVENSTLRSVIEKPPIGGKELLPLTPVQLAGFRLHPGPLPEQYRTTYVTPARKHKNKHKKQKHKDGVTTGQESTLLDSAGLETYEKKHKKQKRHEDDKERKKRKKEKKRKKKNQSPEPGVGLLPGGASLGGAAGVMGATSLGSLGGGPGGPGLSSLSASMGPGVVGNMNSFSSSMQMQQQQQMPMQQQQMSSGGLLGSVLGTSGGPGGGGGGGGGGGGGVGGSLLMSQF
Turning to B7, the MAPPIT interaction score with Doc1 is -0.0798.

B8: Membrin (protein)
chain: MESLYHQTNNVVKDIERDFQRLSQLSAQESLDVENGIQLKITQANANCDRLDVLLYKVPPSQRQSSKLRVDQLKYDLRHLQTSLQTARERRQRRMQEISEREQLLNHRFTANSAQPEETRLQLDYELQHHTQLGNAHRGVDDMIASGSGILESLISQRMTLGGAHKRIQAIGSTLGLSNHTMKLIERRLVEDRRIFIGGVVVTLLIIALIIYFLVL
B8: the MAPPIT interaction score with Eglp4 was 0.261; in the experiment with Faf2 it was 2.2; with RIC-3 it was -0.382.
